From PubChem
CYP2C19 activ: activators of human cytochrome P450 2C19 | AID 1025 | 96,000 tested, under 10 active | activation factor at 5 µM | P33261 | recombinant CYP2C19, luciferin-H EGE luminescence; stronger effect = higher value; 0 = fully inhibited enzyme, 1 = untreated enzyme;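 active means activation factor of at least 2 at 5 µM in the primary screen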;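 further: 0 = wells with 2.5 mM tranylcypromine and 1 = vehicle-only wells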
CYP2C9 inh: blocks human cytochrome P450 2C9. P11712. CYP2C9 Supersomes, luciferin-H conversion, luminescence. inhibition, % at 5 µM. 20% of 96,000 active;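 active means blocking of liver enzyme CYP2C9 beyond about 50% at 5 µM, limit read from the data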
Target sequence (P11712 whole entry, looked up): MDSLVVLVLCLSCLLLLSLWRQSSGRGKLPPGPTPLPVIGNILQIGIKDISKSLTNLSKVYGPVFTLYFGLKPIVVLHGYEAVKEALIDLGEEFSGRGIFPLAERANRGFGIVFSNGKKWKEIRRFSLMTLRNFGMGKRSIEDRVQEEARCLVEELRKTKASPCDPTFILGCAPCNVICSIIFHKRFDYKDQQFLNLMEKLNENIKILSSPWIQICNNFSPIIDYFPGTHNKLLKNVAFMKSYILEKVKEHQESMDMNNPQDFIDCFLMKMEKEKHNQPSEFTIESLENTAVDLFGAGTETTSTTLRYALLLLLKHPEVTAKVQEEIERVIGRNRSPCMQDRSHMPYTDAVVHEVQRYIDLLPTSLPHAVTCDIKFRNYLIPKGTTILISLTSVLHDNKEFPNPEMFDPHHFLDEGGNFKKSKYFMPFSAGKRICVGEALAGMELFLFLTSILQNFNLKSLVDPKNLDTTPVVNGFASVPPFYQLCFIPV
CYP2C9 activ: activators of human CYP2C9. P11712. recombinant CYP2C9, luciferin-H conversion, luminescence; stronger effect = higher value; factor 1 = untreated enzyme, 0 = blocked. activation factor at 5 µM. 1.4% of 96,000 active. AID 1024;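 active means activation factor of 2 or more for CYP2C9 at a 5 µM dose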;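 further: 0 = sulfaphenazole-blocked wells and 1 = vehicle-only wells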
Cav32 inh: inhibitors of human Cav3.2 T-type calcium channel | B-score at 10 µM | 4% of 100,000 active | O95180 | Cav3.2-expressing cells, Fluo-4 calcium fluorescence FDSS; stronger effect = lower value;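 active means single-dose well whose peak fluorescence ratio is a statistical outlier from its plate by either plate-standardised score or position-corrected B-score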
CYP2C19 inhib: inhibitors of human CYP2C19; P33261; CYP2C19 Supersomes, luciferin-H EGE luminescence, 30 min; inhibition, % at 5 µM; 21% of 96,000 active; AID 778;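 active means CYP2C19 inhibition above a set limit at 5 µM in the primary screen, cut at about 50% in these data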;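 further: plate controls were negative control wells for no effect and 2.5 mM tranylcypromine positive control for full effect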
* marks the source's active call; other numbers are inactive results; x = no result given. Compounds with a hit are over-represented: about 27% of the library has one in this group of screens.

SMILES	CYP2C19 activ	CYP2C9 inh	CYP2C9 activ	Cav32 inh	CYP2C19 inhib
COc1cccc(N2CC(C(=O)NC3CCCCC3)CC2=O)c1 (stereo not given)	1	-128	2.3*	0.7	-3
CCOC(=O)C1=C(C)Nc2nc(SC)nn2C1c1ccc(C(=O)OC)cc1 (stereo not given)	0.8	18	0.8	0.5	19
COc1ccc(NC(=O)N(CCN2CCCC2)Cc2cc3cc(OC)c(OC)cc3[nH]c2=O)cc1	1	75*	0.3	x	2
CCCCC(CCC(=O)Nc1ccc(C(=O)OC)cc1)C(=O)O (stereo not given)	x	x	x	0.12	x
Cc1[nH]nc2c1C1(CCC3(CC1)OCCO3)C(C#N)=C(N)O2	0.9	10	0.9	-0.093	9
N#Cc1ccccc1Sc1ccccc1N	0.4	59*	0.4	-0.7	57*
O=C(C1CCC(=O)N1Cc1ccccc1Cl)N1CCN(c2ccc(F)cc2)CC1 (stereo not given)	0.9	-1	1	-0.16	7
O=C(C1CCCN(S(=O)(=O)c2cccc3nonc23)C1)N1CCN(c2ccccc2)CC1 (stereo not given)	0.4	60*	0.4	-1.6	60*
CCc1ccc(NC(=O)c2ccc3c(c2)C(=O)N(CCOC)C3Nc2ccc(CC)cc2)cc1 (stereo not given)	x	x	x	-2.5	x
COc1ccc(CCNC(=O)CCn2c(=O)[nH]c3cc(OC)c(OC)cc3c2=O)cc1OC	x	x	x	1.4	x
Cc1nc(S(=O)(=O)c2ccc(Cl)cc2Cl)nc2c1CCC2	0.7	-38	1.4	-0.86	26
CCOCCCNC(=O)CCNC(=O)c1cc(OC)c(OC)c(OC)c1	1	-12	1.1	0.043	-4
COC(=O)c1ccccc1NC(=O)C(C)Oc1ccccc1 (stereo not given)	x	x	x	-2.8	x
CC(=O)Nc1ccc(S(=O)(=O)N2CCN(c3cccc(C)c3C)CC2)cc1	0.6	75*	0.2	-1.2	40
c1ccc(C2CC(c3ccccc3)n3ncnc3N2)cc1 (stereo not given)	0.1	45	0.5	0.088	93*
CC(=O)Nc1ccc(S(=O)(=O)NCc2ccc3[nH]c(C)cc3c2)cc1	0.6	85*	0.2	0.95	44
CCOC(=O)C(C)Sc1nc(-c2cccs2)ccc1C#N (stereo not given)	0.1	96*	0	-1.4	91*
CC(C)CC(=O)c1c[nH]c(C(=O)NCC2CCCO2)c1 (stereo not given)	1.1	-17	1.2	0.1	-12
O=C(O)c1cnc(-c2ccccc2)nc1Sc1ccccc1Cl	1.1	17	0.8	-6.4*	-8
CC(C)C[C@H](NC(=O)c1nc[nH]c1C(=O)N1CCN(c2ccccc2)CC1)C(=O)OCc1ccccc1	x	x	x	-0.93	x
COc1ccc(C(=O)NCC(=O)OCC(=O)N2CC(C)CC(C)C2)cc1 (stereo not given)	1	66*	0.3	0.17	4
O=C(COc1ccc(Cl)cc1Cl)NCCCCc1ccccc1	0.5	19	0.8	-1.1	46
CCOC(=O)C1CCN(Cc2nc3ccc(Cl)cc3n2CCO)CC1	0.7	6	0.9	0.53	26
O=S(=O)(Nc1nc2ccccc2nc1NCc1ccco1)c1cccs1	1.1	78*	0.2	-1.4	-7
Cn1c(=O)c2c(SCC(=O)Nc3ccc4c(c3)OCCO4)nc(CC(C)(C)C)nc2n(C)c1=O	0.4	74*	0.3	-3.8	59*
SMILES	CYP2C19 activ	CYP2C9 inh	CYP2C9 activ	Cav32 inh	CYP2C19 inhib
N#Cc1ccccc1CSc1nc(N2CCCCC2)nc(N2CCCCC2)n1	0.9	49	0.5	-1.7	10
Cc1cc(SC(C)C(=O)Nc2c(C)n(C)n(-c3ccccc3)c2=O)nc2ccccc12 (stereo not given)	0.2	-3	1	0.87	78*
CCOC(=O)Cc1cnc(NC(=O)Cn2nnc(-c3ccc(OCC)cc3)n2)s1	0.3	85*	0.2	-7.2*	66*
COC(=O)COc1ccc(S(=O)(=O)NCc2cccnc2)cc1	0.6	15	0.9	1.1	35
CC(=O)/C(=N/Nc1ccccc1)N1CCOCC1	0.8	-6	1.1	1.2	16
CCC(C)NC(=O)CNC(=O)Cn1c(C)cc2ccccc2c1=O (stereo not given)	0.9	-24	1.2	-0.11	11
CC12C(=O)N(Cc3ccccc3)C(=O)C1C1C=CC2C1 (stereo not given)	0.1	20	0.8	-0.82	89*
CN(Cc1ccccc1)c1ccc(S(=O)(=O)N2CCOCC2)cn1	0.7	-37	1.4	-0.0038	30
N#CCCn1cc(/C=N/O)c(-c2ccc(-c3ccccc3)cc2)n1	1.1	15	0.8	-0.44	-6
Cc1nn(-c2cccc(Cl)c2)c2c1C(c1ccncc1)C(C#N)=C(N)O2 (stereo not given)	0.5	62*	0.4	-0.1	50*
CCOc1ccc(C(=O)NCc2cccs2)cc1	0.3	29	0.7	1.1	67*
CCc1ccc(S(=O)(=O)NCc2csc(C)n2)s1	x	x	x	0.34	x
O=C(CN1C(=O)c2ccccc2C1=O)Nc1sc2c(c1C(=O)NCc1ccco1)CCCC2	0.8	82*	0.2	-3.9	19
CCCC(=O)Nc1cccc(NC(=O)c2ccc3c(c2)OCO3)c1	0.6	52*	0.5	0.94	44
NC(=O)C(c1ccc(Cl)cc1)c1ncc(C(F)(F)F)cc1Cl (stereo not given)	0.3	10	0.9	1.1	73*
COc1ccccc1NC(=O)CCN1CCN(CCC(=O)Nc2ccccc2OC)CC1	0.8	16	0.8	x	22
CC1(c2nnc(-c3ccccc3)o2)CC(c2ccc(Cl)cc2)=NO1 (stereo not given)	x	x	x	-0.74	x
COC(=O)c1cccc(NC(=O)C2COc3ccccc3O2)c1C (stereo not given)	0.4	28	0.7	0.36	64*
COc1ccc(CN2C(=O)[C@H]3Cc4c([nH]c5ccccc45)C(C)(C)N3C2=O)cc1	x	x	x	-2.2	x
CCCOc1ccc2ccccc2c1/C=N/n1cnnc1	0.4	57*	0.4	-0.092	60*
Cc1ccc(C(=O)NCC(=O)N2CCN(c3ncccn3)CC2)s1	0.6	72*	0.3	-0.0067	42
CCCC(=O)Nc1ccc(C(=O)NNC(=S)NC(=O)c2cccs2)cc1	0.9	28	0.7	-1.3	7
c1cnc2ccc(C(c3nnnn3C3CCCCC3)N3CCN4CCCC4C3)cc2c1 (stereo not given)	1	69*	0.3	0.65	-1
CCCN(CCC)S(=O)(=O)c1ccc(C(=O)Nc2nnc(-c3cc(OC)cc(OC)c3)o2)cc1	1	37	0.6	x	-2
Cc1oc(C)c2c(=O)ccc3c(c12)OC(N)=C(C#N)C3c1ccccc1Cl (stereo not given)	0.8	53*	0.5	-2.2	22
CN(Cc1cnn(C)c1)C(=O)c1cc2ccccc2oc1=O	0.9	-11	1.1	0.41	15
O=C(COc1cc(Cl)c(Cl)cc1Cl)NCCN1CCOCC1	0.4	6	0.9	0.49	65*
